The campaign covered roughly 53,000 sequences. About 3,700 (7%) were called active.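 How the source made its calls: active means gene knockdowns whose robust z-score for IL-1 alpha signal is at least 2 or at most -2, so actives lie on both sides; inactive means the rest.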 The full list was thinned out, with actives kept by preference.

This experiment in a line: Components of the Cytosolic LPS Sensing Pathway: Gene Identification via Genome-wide siRNA Screen.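 Further: robust z of the log signal after scaling to non-targeting control siRNA wells of the plate.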 The following applies: RAW264.7 macrophages, IL-1a HTRF, actives lie on both sides, screened at 100 nM (by protocol), cells primed 5 h with Pam3CSK4 first. The method, boiled down:
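Cells (RAW264.7, 1×10^4 per well) were transfected with siRNA at 100 nM and cultured 48h at 37 degrees C. Pam3CSK4 was added for 5 hours; LipidA transfection followed for 24 hour. IL-1a was then measured by HTRF.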
As to GCUGAAAGAUUUACUGCCCTT against Bhlhe41, the z-score was 2.95 (active). Consider GCUUGGUAAAAUGAAAGUCTT against Klhl12, for which the z-score was 0.22 (inactive). Regarding CGUAAGAUUGACUCUAGUATT against Prl6a1, the z-score is 0.326 (inactive).

On to GGACACUUUCUCAUAUCAUTT against Abca9, for which the z-score is 2.06 (active). CGAGGGAUAAGAGUCUACGTT against Ubxn11: the z-score was 1.45 (inactive). Take GCCUAGACCUAAGCAUAGCTT against Prpmp5: the z-score was 0.228 (inactive). The result for GGAGACUGUCAUGGCUGUGTT against Olfr397 reads -1.84 (inactive). As for GGACAUGUCGGAUGGCUUCTT against P4ha1, the z-score is 0.212 (inactive).

For the sequence GGAUACUUUAUGGUAUUUCTT against 9130023H24Rik, the z-score was 1.45 (inactive).

For CGAGAAAGUAUUGACCGAGTT against Anxa5, the z-score is -0.524 (inactive).

In the case of GGCUGAGAUCUAGCUUACATT against H3c15, the z-score was -3.21 (active). GGCAUUGCAUUCUCACAUGTT against Gabarapl1: the z-score was 0.319 (inactive).

For the sequence GGCAGAUAUUUAGAUGAUGTT against Pdyn, the z-score is -0.932 (inactive). The result for GGCCUAGCAAUUCUUGAGCTT against Gm5087 reads -0.18 (inactive). The value for CCAUAAUAGAGGCAAUUACTT against Wscd1 was 0.302 (inactive); that for GGAGAAGAAAACAUCAAGUTT against Hrh3 was 2.52 (active); that for “GCUAUAUUGUUAGCACACATT against Hmgn2” was 0.326 (inactive).

Regarding GGAGUGAUGUCUUCACUGATT against Snx31, the z-score was -1.12 (inactive).

For the sequence CCAAUGGCGAGACAACUACTT against Aldoa, the z-score was 0.182 (inactive). On to CCCUGGGCAGUUUGCAUGUTT against Dgcr2, for which the z-score is 0.815 (inactive).

As to GGGCAAAGGGAGUGACAAATT against Skp2, the z-score was -1.95 (inactive). The result for GGAGAUCAAAGAAUCUUGGTT against Arhgap45 reads -4.45 (active); that for GGAUGGACUAAAUGAUGAUTT against Ythdf2, -0.00923 (inactive). Consider GGCCCUCAAAAAUCACGAGTT against Ehd1, for which the z-score was 1.11 (inactive). Consider GGCUUUGUGGAUUUUGAAGTT against Cabp4, for which the z-score is -1.2 (inactive). Regarding GGCAGAUCAGAAUUGAAUUTT against Fgd6, the z-score was -0.528 (inactive). Turning to GGACAUGAAAGUUGACCUGTT against Mrps31, the z-score was 0.465 (inactive).

GGAAUCAAACUGGAUUGAUTT against Pi4k2b: the z-score was 2.01 (active). Take GCCUUUUGAUGCUUCCUCUTT against Rusf1: the z-score was -0.696 (inactive). With GGGCAAAUGAUAUAAGGAUTT against Ndufa12, the z-score was -0.585 (inactive).

As for GGAAAGUUCCAAGUUACCATT against Arl13b, the z-score is 1.18 (inactive). In the case of CCAUGCUGAUUGCUCCGACTT against Cass4, the z-score is 1.46 (inactive). Regarding GCGACUUCGCUAUAUCAAGTT against Samhd1, the z-score was 1.65 (inactive). The result for GGGUAACACCUCAAGUUCATT against Rhag reads 2.33 (active); that for CCGAGUCCAGAACACUCUUTT against Aff2, -0.616 (inactive); that for GGUUAAAGUGUAUUUACAGTT against Fkbp14, 0.124 (inactive). For GGAGCAGUGCAUUGAGACCTT against Adcy6, the z-score is 2.34 (active). With GGAAAACUACUAAAAAGUCTT against Zfp938, the z-score was -0.31 (inactive). For the sequence CCUCCUGACCUUAAUCUUGTT against P2rx1, the z-score was 0.507 (inactive). On to GGUAUCAGGUACCAACGACTT against Cpne6, for which the z-score was 0.768 (inactive). Regarding GGUUAGAGGAAAGGUUUAUTT against Htr1f, the z-score is 5.07 (active).

Consider GGCUGAAUGUCGCUUAGAGTT against 9030612E09Rik, for which the z-score is -0.875 (inactive). As for GGCCAAAGUCCAUUCAUUCTT against Olfr1120, the z-score is 1.31 (inactive). Consider GGUCAUACAUUUGUCAUCATT against Bend7, for which the z-score is -0.336 (inactive).

As for GGAGUAUCGUAAUGCGGACTT against C4b, the z-score is 0.598 (inactive).

GGAGGGAAUAGAGAAUCGGTT against A930024E05Rik: the z-score was 3.7 (active). Turning to CAGGCUGGUUACUUUGGCUTT against Lhfpl5, the z-score is -0.246 (inactive). On to GGUUUUCUUAAAAUAGGAGTT against Tat, for which the z-score was -0.205 (inactive).

Take GGACGUAACAAAAUGUUCUTT against P2ry12: the z-score is 0.578 (inactive). Take GGAAUAAGGCGAGUUGGAATT against Serbp1: the z-score is 0.493 (inactive).

In the case of GGUUUGUGGUGGUAUUUAATT against Man2a2, the z-score is 2.47 (active). As for GCUAUGUGGACGUGACCUATT against Chrnb4, the z-score is -0.739 (inactive). For the sequence “GCAGUACGAAAUGGUAUACTT against Chd6”, the z-score is -1.7 (inactive). In the case of GGGCUGGAAUCUAGGAAGUTT against Ccr10, the z-score was 2.68 (active). Consider CCAAAGUCUGUUAAUGGGUTT against 4921517D22Rik, for which the z-score is 0.401 (inactive). Take GGCAGAAGUCCAACUUCUUTT against Pirt: the z-score was -0.363 (inactive). Regarding GGGCAGAAAACAACUGGAATT against Pappa, the z-score is -1.1 (inactive). On to GCUAUGGGAUAUGAGCUGATT against Antkmt, for which the z-score is -0.75 (inactive). Turning to GGAAUACAAACUGCUGUACTT against Urgcp, the z-score is 0.138 (inactive).

As for GCGUGUCUUGCUCUUUUGATT against Usp22, the z-score was -1.21 (inactive). The value for GGCACCCGAGUAGGUCAAATT against Carhsp1 was 6.02 (active); that for GGCAGACGGUAAUAAACAUTT against Ralgapb was -1.08 (inactive); that for GGCUUAUUGGAAGAGGACGTT against Ier5 was 0.559 (inactive). Consider GGAGGAAAAGUAGGUUUGCTT against Peli1, for which the z-score is -0.531 (inactive). The result for GGAUCCUUACAAUAACAUUTT against Mmut reads 2.04 (active); that for GGAGGCAUGCCCUAUGAAUTT against Zfp11, 1.4 (inactive); that for GCAUUUCACCGUCAUGAACTT against Ttll12, -2.55 (active). For the sequence GCUAGGAACGAGGAGCUAATT against Prrt3, the z-score was 1.07 (inactive). On to GGUGGAACAACUGUUUCAATT against Dyrk3, for which the z-score was 0.541 (inactive). Regarding “CCUUAGAUAUCUACUGUAATT against Trim2”, the z-score was 1.37 (inactive).

Consider GCGUGUAGGAAUAAUACCUTT against Psmc6, for which the z-score is -2.66 (active). For GCUUUCAUAGCUGGAAACCTT against Olfr173, the z-score was 0.452 (inactive). Take GGGCACUGACAAACGUAUUTT against Olfr433: the z-score was -0.34 (inactive). For the sequence CCAAGUUUUAGCACCUAAATT against Dcp1a, the z-score was 0.769 (inactive).

For GCAUACAAUCAUGUAAGAGTT against Adprh, the z-score is 0.0994 (inactive). Consider GGAAAAGAUAGAGUUACUUTT against Lrif1, for which the z-score was 0.484 (inactive). Consider GGAAAGAAACUAAGGAAAATT against Arhgap15, for which the z-score was 0.628 (inactive).

Consider CCACAGAAUAAGACAAUAUTT against Fbxo34, for which the z-score was -3.03 (active).

For the sequence GGAGACUAAGGAGGUUUAUTT against Ruvbl1, the z-score is 0.494 (inactive).

Regarding GGGAGUGCCUUUAAAACACTT against Satb1, the z-score is 0.882 (inactive). With GGAAGUCAUUAUGUGAUCCTT against Nfyb, the z-score is -0.404 (inactive). Take GGUCAAUGGCCACAAGUUCTT against Prkce: the z-score is 0.421 (inactive).

In the case of GCCCACUCACACCUAUUCUTT against Olfr1388, the z-score is 0.406 (inactive). Take GCCUUUGUACAAUGACUAUTT against Prpf38a: the z-score is -0.127 (inactive). The result for GCUAGAAAGGACUUCGUGGTT against Pla2g4f reads -2.36 (active). In the case of GGUGGAGAGUGAACAACAATT against Tpr, the z-score was -1.25 (inactive). The value for CCGGGACAUAGAGGAAAUUTT against Cabp1 was -0.113 (inactive). In the case of GGCCUUUGGGACAUGUGUGTT against Olfr552, the z-score is -2.05 (active).

As to GGCCUUCUAUACUACAGACTT against Hdac1, the z-score was -1.23 (inactive). In the case of GCUGAAGUGCAAGAACAAATT against Dmd, the z-score is 1.91 (inactive). Regarding GGGUUAUGGAUUUGAAGUGTT against Tmem131l, the z-score is 1.3 (inactive).

In the case of GCCAUAGAAGUAGAAGUAGTT against Rbmx2, the z-score is -2.29 (active). For the sequence GGGUUUCUGUGAGAGACAATT against Ube2f, the z-score is 1.01 (inactive).

For the sequence GCGAUAUGCCCUAACUGGATT against Mmp24, the z-score was 0.967 (inactive). Regarding GGAUCCUAGCCUUUUAUCATT against Cep70, the z-score was -1.11 (inactive).

For the sequence GGAUUCGUAAACUUCAGAUTT against Igf2bp3, the z-score was 3.41 (active). GGGCAUACAUAUAACCUAUTT against Fermt2: the z-score was -0.285 (inactive). Consider GGGUUUUUCAUAAACAAAGTT against Pdcd1lg2, for which the z-score was -1.46 (inactive). The result for GAGUGUGCAUUUUGUUAGUTT against Olfr136 reads 0.763 (inactive); that for “GGUGGUUAGAUCUUACGCUTT against Tmem184a”, 4.37 (active). With GGAAGUAACAUGCUUCUAGTT against Ccdc42, the z-score was 0.75 (inactive).

In the case of GGAGAUCAGCAGUUCAUUUTT against Csprs, the z-score was -1.66 (inactive). For the sequence GGUUUUGAGAUUGAAAGAATT against Myof, the z-score is -0.344 (inactive). The value for GGAUCACUAACUUUUCCAATT against Trpc3 was 3.46 (active); that for GCUAUAGAUUCCUCUGCCATT against Olfr1098 was -0.525 (inactive); that for GGUAGAAAACAUAAAUGGUTT against Sec16a was 1.71 (inactive).

GACUUCAGACAAAUAGUGCTT against Lce1i: the z-score was -1.24 (inactive).

The values are drawn from PubChem BioAssay AID1508600 (Functional Genomics Laboratory (NCATS/FGL), 2020).
